In PubChem BioAssay (NCI) one finds growth data, which are given here for eight compounds.

The panel holds about 83,000 compounds, 20% with a hit somewhere; the sample as a whole holds those more often.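 Cells were grown in 96-well plates and exposed to the test compound at a single concentration for 48 hours; results are reported as percent growth, with values below 10 considered active.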 Unmarked numbers belong to inactive results. Active and inactive are the calls of the source.

Among the test systems are EKVX NSCLC; SN12C renal; UO-31 renal; TK-10 renal; ACHN renal; CAKI-1 renal; CCRF-CEM leukemia; MOLT-4 leukemia; SR leukemia; RPMI-8226 leukemia; OVCAR-8 ovarian; OVCAR-5 ovarian; OVCAR-4 ovarian; SK-OV-3 ovarian; IGROV1 ovarian; OVCAR-3 ovarian; HS 578T breast; NCI/ADR-RES ovarian; T-47D breast; A498 renal.
Assay in all cases: NCI-60 one-dose screen, 48 h (100 = growth as untreated, 0 = no growth, -100 = all killed)
Holding throughout (settings): 10 µM unless noted

Take `N#Cc1c(-c2ccc(Cl)cc2)nc2c(-c3ccccc3)c(Nc3ccccc3)nn2c1N`: the growth was 60.6% with EKVX NSCLC; 77.5% in the assay with SN12C renal; 34.8% with UO-31 renal; 139% in the assay on TK-10 renal; 11% in the assay with ACHN renal; 35.1% in the assay with CAKI-1 renal. For the same compound, the growth with CCRF-CEM leukemia is 67.9%; with MOLT-4 leukemia, 61%; with SR leukemia, 36.9%; in the assay on RPMI-8226 leukemia it was 54.1%; with OVCAR-8 ovarian it was 48.6%; in the assay on OVCAR-5 ovarian, 67.4%. The growth with OVCAR-4 ovarian is -7.41% (active); with SK-OV-3 ovarian it was 42.7%; in the assay on IGROV1 ovarian, 56.4%; with OVCAR-3 ovarian it was 58.4%; with HS 578T breast it was 37.3%; in the assay on NCI/ADR-RES ovarian, 38.9%. In addition, the growth in the assay on T-47D breast is 52.9%.

As for `CS(=O)(=O)Nc1ccc(-c2nn(-c3ccc(S(C)(=O)=O)cc3)cc2/C=C/C(=O)c2ccc(NC(=O)CO[N+](=O)[O-])cc2)cc1`, the growth was 103% in the assay with EKVX NSCLC; 109% in the assay with SN12C renal; 93.9% with UO-31 renal; 112% in the assay with TK-10 renal; 96.1% with ACHN renal; 97.7% with CAKI-1 renal. Also, the growth in the assay on A498 renal was 110%; in the assay with CCRF-CEM leukemia, 111%; in the assay on MOLT-4 leukemia it was 107%; in the assay on SR leukemia it was 92.1%; in the assay on RPMI-8226 leukemia it was 111%; in the assay with OVCAR-5 ovarian it was 103%. Moreover, the growth in the assay with OVCAR-4 ovarian is 106%; in the assay with SK-OV-3 ovarian, 99.7%; in the assay with IGROV1 ovarian, 105%; in the assay on OVCAR-3 ovarian it was 116%; in the assay with HS 578T breast it was 122%; in the assay on NCI/ADR-RES ovarian, 97.3%. Further, the growth in the assay on T-47D breast is 102%.

On to `O=C(N/N=C/c1ccc(Br)s1)c1[nH]c2ccc(Br)cc2c1-c1ccccc1`, for which the growth in the assay on EKVX NSCLC was 40.9%; in the assay with SN12C renal, 56.3%; in the assay with UO-31 renal, 48.6%; with TK-10 renal, 109%; in the assay with ACHN renal it was 26.7%; in the assay with CAKI-1 renal, 22.8%. Moreover, the growth is 9.08% (active) in the assay on CCRF-CEM leukemia; 14.2% in the assay with MOLT-4 leukemia; 10.1% with SR leukemia; 5.48% (active) in the assay with RPMI-8226 leukemia; 2.61% (active) with OVCAR-8 ovarian; 52% with OVCAR-5 ovarian. The growth with OVCAR-4 ovarian was 71.1%; in the assay on SK-OV-3 ovarian, 40.6%; in the assay on IGROV1 ovarian it was 18.1%; in the assay with OVCAR-3 ovarian, 9.72% (active); in the assay with HS 578T breast, 23.6%; with NCI/ADR-RES ovarian, 16.6%. Besides, the growth in the assay on T-47D breast was 75.7%.

With `Cn1cc(-c2cc(N)n3nc(-c4cn(C)c5ccc(F)cc45)cc3n2)c2cc(F)ccc21`, the growth is 93.5% in the assay with EKVX NSCLC; 11.8% in the assay with SN12C renal; 21.2% in the assay with UO-31 renal; 48.7% in the assay on TK-10 renal; -38.6% (active) in the assay on ACHN renal; 56.5% in the assay on CAKI-1 renal. The growth is 72.6% in the assay on A498 renal; 3.2% (active) in the assay with CCRF-CEM leukemia; 3.58% (active) with MOLT-4 leukemia; -16.2% (active) with SR leukemia; 13.5% in the assay on RPMI-8226 leukemia; 88.5% in the assay on OVCAR-5 ovarian. For the same compound, the growth in the assay on OVCAR-4 ovarian is 23.6%; in the assay on SK-OV-3 ovarian, 128%; with IGROV1 ovarian, 42.7%; in the assay on OVCAR-3 ovarian, -0.991% (active); with HS 578T breast it was 18.5%; in the assay with NCI/ADR-RES ovarian it was 66.5%. In addition, the growth with T-47D breast was 22.5%.

For `O=C(Nc1nc2ccc(O)cc2s1)c1cccc(C(F)(F)F)c1`, the growth in the assay on EKVX NSCLC was 55.6%; with SN12C renal it was 68.9%; in the assay with UO-31 renal it was 33.4%; with TK-10 renal, 80.8%; in the assay with ACHN renal it was 53%; in the assay on CAKI-1 renal, 53%. Moreover, the growth in the assay on A498 renal was 78.9%; in the assay on CCRF-CEM leukemia, 31%; in the assay with MOLT-4 leukemia, 34.6%; in the assay with SR leukemia it was 75.7%; in the assay on RPMI-8226 leukemia it was 46.9%; with OVCAR-8 ovarian, 55.5%. Besides, the growth is 93.4% in the assay with OVCAR-5 ovarian; 63.6% with OVCAR-4 ovarian; 64.4% in the assay with IGROV1 ovarian; 101% with HS 578T breast; 51.3% in the assay on T-47D breast.

Consider `N#Cc1ccc(C(=O)CSc2nc(Nc3ccc(S(N)(=O)=O)cc3)c3ccccc3n2)cc1`, for which the growth was 104% in the assay with EKVX NSCLC; 100% in the assay with SN12C renal; 95.6% in the assay on UO-31 renal; 110% in the assay on TK-10 renal; 108% with ACHN renal; 102% in the assay on CAKI-1 renal. The growth with CCRF-CEM leukemia was 94.7%; in the assay on MOLT-4 leukemia, 106%; in the assay on SR leukemia, 95.9%; in the assay with RPMI-8226 leukemia it was 101%; with OVCAR-8 ovarian it was 109%; with OVCAR-5 ovarian, 110%. The growth in the assay with OVCAR-4 ovarian was 113%; with SK-OV-3 ovarian, 116%; with IGROV1 ovarian, 110%; in the assay with OVCAR-3 ovarian it was 119%; in the assay with HS 578T breast, 103%; in the assay with NCI/ADR-RES ovarian, 111%. For the same compound, the growth in the assay with T-47D breast is 103%.

Take `CCOc1ccc2nc(NC(=O)c3ccc(C(F)(F)F)cc3)sc2c1`: the growth is 102% in the assay on EKVX NSCLC; 101% with SN12C renal; 104% with UO-31 renal; 95.4% in the assay with TK-10 renal; 110% with ACHN renal; 98.1% in the assay on CAKI-1 renal. For the same compound, the growth in the assay on A498 renal is 95.7%; in the assay with CCRF-CEM leukemia it was 92.1%; with MOLT-4 leukemia, 103%; with SR leukemia, 89.5%; in the assay on RPMI-8226 leukemia it was 100%; in the assay on OVCAR-5 ovarian, 105%. The growth in the assay with OVCAR-4 ovarian is 107%; in the assay with IGROV1 ovarian it was 113%; with OVCAR-3 ovarian it was 109%; in the assay on HS 578T breast it was 114%; with T-47D breast, 97.7%.

For the compound `COc1cc(/C=C/C(=O)c2ccc(Cl)cc2)ccc1Oc1nc(NCCO)nc(N2CCOCC2)n1`, the growth was 99.6% with EKVX NSCLC; 96.6% with SN12C renal; 76.7% in the assay with UO-31 renal; 110% in the assay on TK-10 renal; 98.8% in the assay on ACHN renal; 94.2% in the assay with CAKI-1 renal. Also, the growth in the assay with CCRF-CEM leukemia was 78.4%; with MOLT-4 leukemia, 78.6%; in the assay on SR leukemia, 9.04% (active); in the assay on RPMI-8226 leukemia it was 65.4%; in the assay on OVCAR-8 ovarian, 104%; in the assay with OVCAR-5 ovarian, 102%. Moreover, the growth in the assay with OVCAR-4 ovarian is 114%; with SK-OV-3 ovarian it was 96.6%; in the assay on IGROV1 ovarian, 99%; in the assay with OVCAR-3 ovarian it was 116%; in the assay with HS 578T breast it was 84%; in the assay on NCI/ADR-RES ovarian it was 105%. The growth in the assay with T-47D breast was 86.1%.
